In PubChem BioAssay (Tox21):
Inconclusive results are not listed. Entries that show only a call come without a potency. The source made the active and inactive calls. Calls follow the shape of the dose curve; as a rule, active = well fitted inhibition curve with a large enough effect in the signal ratio in the repeat runs, with a control signal flat; inconclusive = weak or mixed curves, or effect the other way; inactive = flat fitted curve, though single readings scatter; the % refers to the signal ratio.

Biological target: D(2) dopamine receptor (Homo sapiens) (UniProt P14416)
Assay: Dopamine D2 receptor (DRD2) small molecule antagonists, cell-based qHTS assay (AID 1963595)
Details: HEK293-DRD2 cAMP HTRF antagonist mode; series mostly up to 92.4 µM
Description: National Center for Advancing Translational Sciences [NCATS]
Division of Preclinical Innovation [DPI]
U.S. Environmental Protection Agency [EPA]
National Institutes of Environmental Health Sciences [NIEHS]
National Toxicology Program [NTP]
U.S. Food and Drug Administration [FDA]
DRD2 is the D2 subtype of the dopamine receptor, which is coupled to Gi subtype of G protein-coupled receptor. This G protein-coupled receptor inhibits adenylyl cyclase activity. The DRD2-HEK293 cell line stably expressing D2 dopamine receptor can be used for screening agonists and antagonists of interactions between D2 and its ligands. The Hek293-DRD2 cAMP assay is based on HTRF technology. It measures changes of cAMP accumulation in response to Gi coupled GPCR activation or inhibition.
Tox21 Assay Protocol Summary:
DRD2-Hek293 cells were dispensed at 600 cells/3uL/well in 1536-well white plates using a Multidrop Dispenser. After the assay plates were incubated at a 37 C/5% CO2 incubator for 24 h, 1 uL of Ro20-1724 at final concentration of 0.1 mM was transferred to the assay plate by a Flying Reagent Dispenser. Following Ro20-1724 addition, 23 nL of compound dissolved in DMSO, positive controls or DMSO only was added to the assay plates via Wako pintool station. The assay plates were incubated at room temperature for 10 min. Next, 1 uL of mixture of NKH477 (final concentration at 200 nM) and quinpirole (final concentration at 12 nM) was added into the plates. After the assay plates were incubated at room temperature for an additional 30 min, 2.5 ul/well of cAMP-d2 and 2.5 ul/well of anti-cAMP-cryptate were added respectively into the assay plates using a Flying Reagent Dispenser. The plates were incubated at room temperature for 1 h. The fluorescence intensity in the plates was measured at 340 nm excitation and 665 & 620 nm emission by an Envision plate reader.
Potency is read from the fitted curve at half-maximal effect.

Sequence of D(2) dopamine receptor (Homo sapiens) (P14416 whole entry, looked up): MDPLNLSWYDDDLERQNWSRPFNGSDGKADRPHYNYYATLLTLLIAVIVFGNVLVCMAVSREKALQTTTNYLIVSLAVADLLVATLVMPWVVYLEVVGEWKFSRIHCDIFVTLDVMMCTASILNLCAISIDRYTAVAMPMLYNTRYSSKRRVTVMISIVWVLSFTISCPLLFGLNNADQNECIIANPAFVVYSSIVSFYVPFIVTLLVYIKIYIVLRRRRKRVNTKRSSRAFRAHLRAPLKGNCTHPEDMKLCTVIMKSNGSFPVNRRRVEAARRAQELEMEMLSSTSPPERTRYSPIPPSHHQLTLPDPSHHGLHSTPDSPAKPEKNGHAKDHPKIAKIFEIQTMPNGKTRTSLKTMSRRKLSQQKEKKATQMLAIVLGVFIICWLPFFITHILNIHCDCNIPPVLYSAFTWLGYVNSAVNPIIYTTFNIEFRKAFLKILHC

Structure (SMILES)	Potency	activity change, negative = inhibition
Cc1nc([N+](=O)[O-])cn1-c1ccc([N+](=O)[O-])cc1	inactive	
CC(O)(c1ccc(Cl)cc1)c1ccc(Cl)cc1	inactive	
Cc1ccccc1C(=O)Nc1ccc(C(=O)N2CCCC(O)c3cc(Cl)ccc32)c(C)c1 (stereo not given)	inactive	
O=C1NC(=O)[C@@H]2CC=CC[C@H]12	inactive	
CN(C)c1ccc(SC#N)cc1	inactive	
O=C1C=CC(=O)N1c1ccc(Cc2ccc(N3C(=O)C=CC3=O)cc2)cc1	4.33 µM (active)	
COC(C)CCO (stereo not given)	inactive	
CC(C)COC(=O)CCCCC(=O)OCC(C)C	inactive	
c1ccc(CN(Cc2ccccc2)Cc2ccccc2)cc1	inactive	
Nc1ccc([N+](=O)[O-])c(N)c1	inactive	
CC(=O)c1ccc[nH]1	inactive	
Cc1cc(NS(=O)(=O)c2ccc(N)cc2)no1	inactive	
CC(C)NC(=O)c1ccc(C=O)cc1	inactive	
CCCCc1oc2ccccc2c1C(=O)c1cc(I)c(OCCN(CC)CC)c(I)c1	inactive	
C=CC(=O)OCC(C)OCC(C)OCC(C)OC(=O)C=C (stereo not given)	inactive	
CCCCCCCCCCCCCCCCN(C)C		-3.89% [at 8.38 µM] (inactive)
O=C1N=C(O)CN1/N=C/c1ccc(-c2ccc([N+](=O)[O-])cc2)o1	inactive	
Cc1cc(O)c2c(c1)C(=O)c1cc(O)cc(O)c1C2=O	inactive	
c1cc(CCCc2ccncc2)ccn1	inactive	
CCOc1ccc(O)cc1	inactive	

Structure (SMILES)	Potency	activity change, negative = inhibition
COc1nccnc1NS(=O)(=O)c1ccc(N)cc1	inactive	
Nc1ccc2c3c(cccc13)-c1ccccc1-2	inactive	
CC(=O)Oc1ccc([N+](=O)[O-])cc1CCl	inactive	
CC[C@]12CCCN3CCc4c(n(c5ccccc45)C(=O)C1)[C@@H]32	inactive	
NNC(=O)CCCCC(=O)NN	inactive	
N#CCCN(CCO)CCO	inactive	
CCCCCCCCCCCCCC(=O)OC	inactive	
CC(=O)C(=O)CC(C)C	inactive	
O=C(O)Cc1cc(I)c(Oc2cc(I)c(O)c(I)c2)c(I)c1	inactive	
O=[N+]([O-])c1cc[n+]([O-])cc1	inactive	
Cc1ccc(O)c(C(C)(C)C)c1	inactive	
CCC/C=C(\C=O)CC	inactive	
O=C(Nc1cccc([N+](=O)[O-])c1)c1cc2ccccc2cc1O	inactive	
COc1c2occc2c(OC)c2c(=O)cc(C)oc12	inactive	
SC1CCCC1	inactive	
CCCCCCCCS(=O)(=O)O	inactive	
NC(=O)N1C(=O)C(C(=O)c2cc(Cl)cs2)c2cc(F)c(Cl)cc21 (stereo not given)	inactive	
c1ccc(C[n+]2cccc3ccccc32)cc1	inactive	
O=C(O)CCc1nc(-c2ccccc2)c(-c2ccccc2)o1	inactive	
C[C@@H](O)[C@H]1C(=O)N2C(C(=O)O)=C(S[C@@H]3CN[C@H](CNS(N)(=O)=O)C3)[C@H](C)[C@H]12	inactive	
